Data on 7 molecules can be found in PMC5540273 (PLoS ONE, 2017).
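Further: KINOMEscan kinase panel screen.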

The experiment has as its system DAPK1. Particulars: concentration: 1 μM, replicates: in singlicate; n = 1.
With `COc1ccc(Nc2nccc(-c3cccc(NC(=O)c4cc5cc(F)ccc5[nH]4)c3)n2)cc1` [GSK1229782], the “%Inh” value came out at 0%. The same measure for `O=C(O)COc1ncnc2cc(-c3ccc4[nH]ncc4c3)sc12`: 17%; for `Cc1ccc(-c2cc(-c3c[nH]nc3-c3ccccn3)ccn2)cc1` [GW684088]: 11%; for `Cc1c(O)cccc1Nc1ccnc2ccc(C(F)(F)F)cc12.Cl` [GW466413]: 0%.

On to `CS(=O)(=O)c1ccc(-c2c(-c3ncn[nH]3)sc(N3CCOCC3)c2C#N)cc1`, for which the “%Inh” value is listed as 5%. The same measure for `Fc1cccc(COc2nnc(-c3ccc4c(c3)CCO4)o2)c1`: 24%; for `COc1cc2ncnc(Nc3ccc4nc(-c5ccccc5)[nH]c4c3)c2cc1OC.Cl` [GW282450]: 1%.
